20 molecules from PubChem BioAssay (NCATS) can be followed below.

Records with an inconclusive call do not appear. A call without a number means that no potency is given here. Activity calls are given as the source filed them. The call rests on the fitted dose curve; in most records, active means well fitted inhibition curve with a large enough effect; inconclusive means small, poorly fitted or top-dose-only effect; inactive means flat fitted curve, though single readings scatter.
Potency means the concentration at half of the fitted maximal effect.

The subject of one test is CP192. Put plainly: qHTS profiling for inhibitors of Plasmodium falciparum proliferation (AID 504749). Further: nearly all actives have a fitted effect of over 60% in size. Particulars: P. falciparum in erythrocytes, SYBR Green DNA, 72 h; series mostly up to 28.7 µM. The method, boiled down: (§1)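 SYBR Green fluorescence of parasite DNA, read after lysis and overnight dark incubation, measured growth over 72 h in erythrocyte culture at 0.3% parasitemia and 2.5% hematocrit. Data normalised to DMSO and 0.29 uM artemisinin, with plate-drift correction.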
For orientation: Quantitative high-throughput screening tests each substance at several concentrations.
On to `C[C@]12CCC(=O)C(O)=C1CC[C@@H]1[C@H]3CCC(=O)[C@@]3(C)CC[C@@H]12`, for which the Potency entry is “inactive”.
Still for that read-out and setting: for `CC(C)NC(C)Cc1ccc(I)cc1` (stereo not drawn) the value was “inactive”.
The same measure, in the same setting: to `CCCCc1ccc(C(=O)O)nc1` belongs “inactive”.
On the same count and under the same terms, for `CC(=O)OCC1=C(C(=O)O)N2C(=O)[C@@H](N)[C@@H]2SC1` the value was “inactive”; for `NC(=O)CN1CC(O)CC1=O` (stereo not drawn), “inactive”; for `CCCN1CCC[C@H](c2cccc(O)c2)C1`, “inactive”.
For `COC(=O)c1cncn1C(C)c1ccccc1` (stereo not drawn), the Potency entry is “inactive”.
On to `O=C(O)C(Cl)Cl`, for which the Potency result is “inactive”.
Take `CC(=O)[O][Hg][c]1ccccc1`: the Potency was 9.53 µM (active).
Still for that read-out and setting: to `C=CCN1CC[C@]23CCCCC2[C@H]1Cc1ccc(O)cc13` (stereo partly drawn) belongs “inactive”; to `c1ccc(C2(c3ccccc3)CC2C2=NCCN2)cc1` (stereo not drawn), “inactive”; to `Cc1ccc(Cl)c(O)c1`, “inactive”.
With `CN1C2CCC1CC(OC(=O)c1cc(Cl)cc(Cl)c1)C2` (stereo not drawn), the Potency result was “inactive”.
On the same count and under the same terms, to `C1CCC(NC2CCCCC2)CC1` belongs “inactive”; to `Cc1cc(O)ccc1Cl`, “inactive”.
Consider `CCCCCCCCCC(CC)c1ccc(S(=O)(=O)O)cc1` (stereo not drawn), for which the Potency result was “inactive”.
On the same count and under the same terms, to `CC[N+]1(CCOC(=O)C(O)(c2ccccc2)c2ccccc2)CCCCC1` belongs “inactive”; to `O=C(O)COc1ccccc1`, “inactive”.
On the same count and under the same terms, to `CN[C@@H]1C[C@@H](c2ccc(Cl)c(Cl)c2)c2ccccc21` belongs “inactive”.

For another test, the system named is CP194. Described as above. Particulars: P. falciparum in erythrocytes, SYBR Green DNA, 72 h; series mostly up to 28.7 µM. The method in brief: as §1
Turning to `C[C@]12CCC(=O)C(O)=C1CC[C@@H]1[C@H]3CCC(=O)[C@@]3(C)CC[C@@H]12`, the Potency entry was “inactive”.
For the molecule `CC(C)NC(C)Cc1ccc(I)cc1` (stereo not drawn), the Potency entry was “inactive”.
As for `CCCCc1ccc(C(=O)O)nc1`, the Potency result was “inactive”.
With `CC(=O)OCC1=C(C(=O)O)N2C(=O)[C@@H](N)[C@@H]2SC1`, the Potency result was “inactive”.
As for `NC(=O)CN1CC(O)CC1=O` (stereo not drawn), the Potency result was “inactive”.
Still for that read-out and setting: to `CCCN1CCC[C@H](c2cccc(O)c2)C1` belongs “inactive”; to `COC(=O)c1cncn1C(C)c1ccccc1` (stereo not drawn), “inactive”.
Turning to `O=C(O)C(Cl)Cl`, the Potency result is “inactive”.
Still for that read-out and setting: for `CC(=O)[O][Hg][c]1ccccc1` the value was 9.53 µM (active); for `C=CCN1CC[C@]23CCCCC2[C@H]1Cc1ccc(O)cc13` (stereo partly drawn), “inactive”; for `c1ccc(C2(c3ccccc3)CC2C2=NCCN2)cc1` (stereo not drawn), “inactive”.
On the same count and under the same terms, for `Cc1ccc(Cl)c(O)c1` the value was “inactive”; for `CN1C2CCC1CC(OC(=O)c1cc(Cl)cc(Cl)c1)C2` (stereo not drawn), “inactive”.
The same measure, in the same setting: for `O=[N+]([O-])c1ccc([As](=O)(O)O)cc1` the value was 13.5 µM (active); for `C1CCC(NC2CCCCC2)CC1`, “inactive”.
Take `Cc1cc(O)ccc1Cl`: the Potency entry is “inactive”.
`CCCCCCCCCC(CC)c1ccc(S(=O)(=O)O)cc1` (stereo not drawn): the Potency entry was “inactive”.
On the same count and under the same terms, for `CC[N+]1(CCOC(=O)C(O)(c2ccccc2)c2ccccc2)CCCCC1` the value was “inactive”; for `O=C(O)COc1ccccc1`, “inactive”.
